D2 ag-1: agonists of human D2 dopamine receptor | 0.53% of 340,000 active | P14416 | activation, % at 2 µM | HEK293 T-REx D2 cells, calcium flux agonist mode;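 active = activation over 3 SD above normal in the single-dose calcium agonist read, cut at about 30% in these data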; also: 0% is about no effect
Target sequence (P14416 whole entry, looked up): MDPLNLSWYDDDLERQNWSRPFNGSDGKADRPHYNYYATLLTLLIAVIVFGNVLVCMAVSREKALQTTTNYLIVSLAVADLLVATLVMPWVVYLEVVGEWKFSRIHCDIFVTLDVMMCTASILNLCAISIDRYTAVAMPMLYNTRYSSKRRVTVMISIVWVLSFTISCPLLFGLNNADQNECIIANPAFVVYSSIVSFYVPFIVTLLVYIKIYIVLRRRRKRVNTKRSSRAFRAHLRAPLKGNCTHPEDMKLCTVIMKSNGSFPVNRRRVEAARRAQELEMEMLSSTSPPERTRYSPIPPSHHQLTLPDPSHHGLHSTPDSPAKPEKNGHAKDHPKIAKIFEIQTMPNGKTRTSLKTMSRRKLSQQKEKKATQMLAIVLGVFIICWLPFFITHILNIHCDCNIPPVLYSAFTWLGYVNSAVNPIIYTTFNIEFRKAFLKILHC
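Tetracycline-induced HEK293 Trex cells with D2 receptor force-coupled to calcium signaling, plated overnight at 30 C and loaded with no-wash calcium dye. Calcium flux read kinetically for 180 s after compound addition; responses flag agonists.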
D2 PAM-1: human D2 receptor positive allosteric modulation | potentiation, % (concentration not given with the values) | P14416 | 0.23% of 360,000 active | AID 624464 | DiscoveRx D2 beta-arrestin cells, luminescence, 90 min; 100% = 57 uM dopamine signal; in the data active = potentiation above about 50%; inconclusive = mostly about 30% to 49%
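PathHunter beta-arrestin assay in DiscoveRx D2 cells. Compounds were added with an EC20 of dopamine (50 nM final) for 90 min at 37 deg C. Luminescence was read 1 h after detection reagent, with 57 uM dopamine as the EC100 control.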
D2 ag-2: agonists of human D2 dopamine receptor (beta-arrestin); activation, % (no concentration beside the values); P14416; DiscoveRx PathHunter D2 beta-arrestin, luminescence, 90 min; 100% = 57 uM dopamine signal; 0.084% of 360,000 active; AID 624465; in the data active = activation above about 40%; inconclusive = between about 15% and that limit
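Agonist mode: compounds alone added to overnight-plated D2 PathHunter cells for 90 min at 37 C, with 57 uM final dopamine (EC100) defining full response. Beta-arrestin recruitment detected by chemiluminescent reagent, read after 1 h at ambient temperature.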
D2 antag: D2 dopamine receptor (human) antagonism | HEK293 TREx D2 cells, calcium flux, dopamine EC80 | 2% of 340,000 active | inhibition, % at 10 µM | P14416 | AID 485344; in the data active = inhibition above about 30%; inactive = below that, where a call was filed; also: 0% is about no effect
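Calcium mobilization kinetics were recorded at 1 s intervals in tetracycline-induced HEK293 T-REx D2 cells, first for 180 s after compound addition and then 180 s after EC80 dopamine.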
D2 PAM-2: positively modulates the human D2 dopamine receptor allosterically. P14416. HEK293 T-REx D2, calcium flux, EC20 dopamine potentiation. potentiation, % at 10 µM. 0.34% of 340,000 active. AID 485347;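 active = potentiation over 3 SD above the plate norm, cut at about 30% in these data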; also: 0% is about no effect
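Calcium flux readout, no-wash dye, 1 read/s. Inducible HEK293 Trex D2 line, overnight 30 C. Compound alone 180 s (agonist flags), then EC20 dopamine, another 180 s to score potentiation.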
Starred values were filed as active, the others as inactive; ? = inconclusive; / = not tested or not shown. Hits are enriched below; roughly 2.4% of the tested compounds scored in any of these assays.

SMILES	D2 ag-1	D2 PAM-1	D2 ag-2	D2 antag	D2 PAM-2
COc1ccc(-n2c(C)cc(C(=O)Cn3nc(C(=O)O)c4ccccc4c3=O)c2C)cc1	0	-4	3	-4	-4
CC1=CC2=NC(=O)CC(C)(C(=O)N(CC(=O)NC3CCCC3)c3cc(C)cc(C)c3)N2C=C1 (stereo not given)	0	-7	1	60*	10
O=C(N(Cc1ccccc1)c1ccccn1)C12CC3CC(CC(C3)C1)C2	4	-2	8	-4	-7
CCc1ccc(-c2cc(C)no2)cc1S(=O)(=O)NCCN1CCC(C)CC1	0	-38	-4	6	-17
COc1cc(/C=N/NC(=O)c2ccc(CN3c4cccc5cccc(c45)S3(=O)=O)cc2)cc(OC)c1O	1	0	7	-4	2
Cc1cccc(OCC(=O)Nc2ccc(OCc3cc(=O)n4cc(C)ccc4n3)cc2)c1	1	/	/	/	9
Cc1ccc(CNC(=O)c2oc3ccc(S(=O)(=O)N4CCC5(CC4)OCCO5)cc3c2C)cc1	/	17	2	/	-9
Cc1cccc(C(=O)NC(=S)NNC(=O)c2cccs2)c1	29	-26	-4	22	-11
CC(C)N(Cc1nc(-c2ccccc2)no1)C(=O)CCCN1C(=O)c2ccccc2C1=O	1	-12	4	1	35*
Cc1cc(C)cc(NC(=O)CN(C)S(=O)(=O)c2ccc3c(c2)CCC(=O)N3)c1	-1	/	/	/	19
CC(=O)N1CCc2cc(NC(=O)C3(C)CCN3CCc3ccccc3)ccc21 (stereo not given)	/	-1	-2	/	/
CCC(=O)N1CCc2cc(OC)c(OC)cc2C1COc1ccc(C(=O)OC)cc1 (stereo not given)	0	-2	-2	-5	40*
N#Cc1c(-c2ccco2)cc(-c2ccccn2)nc1N	0	-7	0	-10	36*
COc1ccc2nc(SCC(O)c3cccc(Br)c3)[nH]c2c1 (stereo not given)	-1	/	/	/	-9
CCOC(=O)C1=C(COC(=O)C(CC)c2ccccc2)NC(=O)NC1C (stereo not given)	0	-2	0	8	30*
Cn1c(CN2CCN(c3ccccc3NS(C)(=O)=O)CC2)nc2ccccc21	1	-24	-4	33*	-18
COc1ccccc1NC(=O)C(Cc1ccccc1)NS(=O)(=O)c1ccc2c(c1)CCN2C(C)=O (stereo not given)	-1	/	/	/	-5
CC1CC(C)CN(CCOCCSc2ccc(Cl)cc2)C1 (stereo not given)	-1	-5	1	65*	-25
C=C(C)c1cccc(C(C)(C)NC(=O)N2CCCC2)c1	0	-9	-2	-9	13
COc1ccccc1CNC(=O)C1=C(C)C(=O)OC12CCC(C)CC2 (stereo not given)	0	-1	-3	47*	0
CCOC(=O)C1CCN(Cc2ccc3ccccc3c2)CC1	13	-3	0	9	-16
CCc1ccc(NC(=O)Cn2cnc3sc(C)c(S(=O)(=O)N4CCC(C)CC4)c3c2=O)cc1	0	/	/	/	8
COc1cn(CC(=O)Nc2cccc(C)c2)c(CN2CCCCC2)cc1=O	/	/	/	/	5
Cc1cccc(C(=O)Nc2cccc(C(=O)N/N=C/c3ccc4c(c3)OCO4)c2)c1	-1	-5	2	37*	0
O=C(CSc1nnc(-c2ccco2)n1-c1ccccc1)N1CCN(C(=O)c2ccco2)CC1	2	1	-2	65*	/
SMILES	D2 ag-1	D2 PAM-1	D2 ag-2	D2 antag	D2 PAM-2
COc1ccc(OCCN2C(=O)NC(C)(c3ccc(C)cc3)C2=O)cc1 (stereo not given)	0	1	0	17	66*
CCc1ccc(NC(=O)C(=O)NNC(=O)c2ccc(OC)cc2)cc1	1	-1	-5	43*	-14
C[C@H](CO)N1C[C@H](C)[C@@H](CN(C)Cc2ccccc2)Oc2c(NS(=O)(=O)c3cn(C)cn3)cccc2C1=O	/	-2	-2	/	/
COC(=O)CN(c1ccccc1F)S(=O)(=O)c1ccccc1	-4	8	-3	-10	-5
COc1ccccc1CNC(=O)CCCNC(=O)c1ccc(Cl)cc1	0	-9	0	-19	30*
c1ccc(Cn2c[n+](Cc3ccccc3)cn2)cc1	1	-5	-3	43*	-6
COc1ccc(C2N(C(=O)C(F)(F)F)C(C)CN2S(=O)(=O)c2ccc(C)cc2)cc1 (stereo not given)	1	-6	1	35*	-9

Screening results deposited in PubChem by National Center for Advancing Translational Sciences (NCATS).
